Source: PubChem BioAssay
tim23-1 inh: growth inhibitors of tim23-1 mutant yeast. S. cerevisiae tim23-1 growth, BacTiter-Glo luminescence, 24 h. inhibition, % at 20 µM. 1.3% of 330,000 active;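 active means growth inhibition of the mutant yeast at or above 50%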;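 further: temperature-sensitive mutant grown at 25 °C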
tim10-1 inh: growth inhibitors of tim10-1 mutant yeast; S. cerevisiae tim10-1 ts strain growth, BacTiter-Glo, 24 h; 2.2% of 330,000 active; AID 463190; inhibition, % at 20 µM;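 active means inhibition of at least 40%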;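 further: mutant grown at 25 °C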
PfHsp90 set2: growth inhibition of yeast expressing Plasmodium Hsp90 | AID 504621 | S. cerevisiae expressing PfHsp90, BacTiter-Glo ATP, 48 h; yeast lacking PDR1 and PDR3 efflux regulators | 0.32% of 310,000 active | inhibition, % at 9.4 µM;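 active means every replicate shows inhibition above about 80%, whatever the replicate mean, limit read from the data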
SKKanGAS inh: inhibitors of SKKanGAS S. pyogenes growth in kanamycin (SK-promoter or general growth effect); inhibition, % at 7.5 µM; AID 1662; 1.3% of 300,000 active; BacTiter-Glo, 6 h;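 active means mean replicate score, as percent of positive control median, at least 50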;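 further: strain carries kanamycin resistance gene driven by streptokinase promoter and grows in 40 µg/ml kanamycin; loss of luminescence reflects streptokinase promoter inhibition or plain growth inhibition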
TIM10 inh: TIM10 yeast growth inhibition; S. cerevisiae TIM10 strain growth, BacTiter-Glo luminescence, 24 h; inhibition, % at 10 µM; 1.4% of 330,000 active; AID 463195;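 active means inhibition of 40% or more at the single tested concentration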;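 further: wild-type TIM10 isogenic control strain grown at permissive 25 °C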
NALP1 yeast inh: inhibitors of NALP1 inflammasome in yeast; S. cerevisiae NALP1/ASC/caspase-1 growth, X-gal OD620, 72 h; inhibition, % at 10 µM; 0.61% of 280,000 active; in the data active means inhibition mostly above about 24%, no sharp cut-off; inactive means mostly below about 32%
Hits are given with their value; – = inactive; · = no result shown. A selection: hits, their analogues and other compounds. The true share with any hit is near 4.8%.

SMILES	tim23-1 inh	tim10-1 inh	PfHsp90 set2	SKKanGAS inh	TIM10 inh	NALP1 yeast inh
C/C(=N\NC(=O)c1ccccc1)c1c(O)n(C2CCCCC2)c(=O)[nH]c1=O	–	–	–	–	–	–
Oc1c(Cl)cc(Cl)cc1CN1CCN(Cc2ccccc2)CC1	–	–	–	–	–	–
CC1=NOC2(C)Nc3ncnn3C(c3ccccc3)C12 (stereo not drawn)	–	–	·	–	–	35.6
Cc1ccsc1/C=C1\C(=O)NC(=S)N(C)C1=O	–	–	–	–	–	–
CCCCCn1c(=O)c(C(=O)NC(C)c2ccccc2)c(O)c2ccccc21 (stereo not drawn)	–	–	–	–	–	–
C=CCN1C(=O)c2ccccc2Sc2ccc(C(=O)N3CCC4(CC3)OCCO4)cc21	–	–	·	–	–	–
CCCCn1c(O)c(C(C)=Nc2ccc(OCC)cc2)c(=O)[nH]c1=O	–	–	–	65.4	–	–
Nc1c2c(nc3sc4c(c13)CCCC4)CCCCC2	–	–	–	–	–	54.3
CCCCn1c(=O)c(C(=O)Nc2nnc(C(C)C)s2)c(O)c2ccccc21	–	–	·	95	–	–
O=c1c2ccccc2nc(/C=C/c2ccccc2O)n1-c1ccccc1O	–	–	–	–	–	–
CC1CCN(C(CC(=O)c2ccccc2)C(=O)c2ccccc2)CC1 (stereo not drawn)	·	·	113	·	·	·
CN(C)c1ccc(/C=C/[N+](=O)[O-])cc1	–	–	–	–	–	79.5
CN1C(=O)C(=Cc2ccccc2Oc2ccc(Cl)cc2)C(=O)N(C)C1=O	–	–	–	–	–	–
CCCCCCn1c(=O)c(C(=O)Nc2ncccc2C)c(O)c2ccccc21	–	–	–	94	–	–
CCN(CCO)c1ccc(N=Cc2c(O)n(C)c(=S)[nH]c2=O)cc1	–	–	·	–	–	·
COC(=O)C1=C(c2cccc(OC)c2OC)C[C@@H]2CC[C@H]1N2C(=O)NCc1cccc2ccccc12	–	–	–	–	–	·
CC1Oc2cc3c(-c4c(O)cc(O)c5c(O)c6c(cc45)OC(C)C(C)C6=O)c(O)cc(O)c3c(O)c2C(=O)C1C (stereo not drawn)	–	–	–	107	–	–
CS(=O)(=O)c1ccc(C(=O)N2CCC(C(=O)O)(c3ccccc3)CC2)cc1	–	–	–	–	–	–
CN(C)C1C(=O)C(C(N)=O)=C(O)C2(O)C(=O)C3=C(O)c4c(O)cccc4C(C)(O)C3C(O)C12 (stereo not drawn)	–	–	–	105.0	–	–
CCn1c(O)c(C=Nc2ccc(S(N)(=O)=O)cc2)c(=O)n(CC)c1=S	–	–	–	–	–	–
O=C1/C(=C/c2cc3c(cc2Cl)OCO3)N2CCC1CC2	–	–	·	–	–	46.8
CCN(CC)c1ccc(N=Cc2c(O)n(CCc3ccc(OC)c(OC)c3)c(=O)[nH]c2=O)cc1	·	·	–	–	·	–
CCCCn1c(=O)c(C(=O)Nc2ncccc2C)c(O)c2ccccc21	–	–	–	107	–	–
CC1=CC2OC3CC4OC(=O)C=CC=CC(=O)OCCC(C)C(O)C(=O)OCC2(CC1)C4(C)C31CO1 (stereo not drawn)	·	·	105	·	·	·
Clc1ccc(CO/N=C(\Cn2ccnc2)c2ccc(Cl)cc2Cl)c(Cl)c1	–	–	·	96	–	·
SMILES	tim23-1 inh	tim10-1 inh	PfHsp90 set2	SKKanGAS inh	TIM10 inh	NALP1 yeast inh
O[C@@H]1CCCN2CCc3c([nH]c4ccccc34)[C@H]12	·	·	–	98.2	·	·
CCOC(=O)C1(CCc2ccccc2)CCN(Cc2cccc3cnccc23)CC1	–	–	–	–	–	–
C/C(=N\NC(=O)c1ccccc1O)c1c(O)n(C2CCCCC2)c(=O)[nH]c1=O	–	–	–	49.7	–	–
Cn1c(O)c(/C=N/NC(=O)c2ccncc2)c(=O)[nH]c1=S	–	–	·	–	–	–
CC[N+]12CCC(CC1)C(=C(c1ccccc1)c1ccccc1)C2	–	–	–	–	–	–
Fc1cccc(CCNCc2ccccn2)c1	–	–	–	–	–	–
N=c1sccn1Cc1ccc(Cl)cc1Cl	–	–	–	–	–	–
Cc1ccc(-c2cc(-c3ccc(C)cc3)[n+](-c3ccc(C(=O)O)cc3)c(-c3ccc(C)cc3)c2)cc1	–	–	–	–	–	·
CC(C)(C)N1Cc2ccccc2C1=N	–	–	–	–	–	42.9
O=C1/C(=C\c2cc3c(cc2Cl)OCO3)N2CCC1CC2	–	–	–	–	–	44.6
CCSc1nnc([C@@H](N)Cc2ccccc2)o1	–	–	–	–	–	–
CCOC(=O)C(O)(c1ccc(N(C)C(=O)COc2ccccc2)cc1)C(F)(F)F (stereo not drawn)	–	–	–	–	–	·
Cc1cccc(N/N=C/c2c(O)[nH]c(=S)[nH]c2=O)c1	–	–	–	–	–	·
CCCCn1c(O)c(/C=N/NC(=O)c2ccncc2)c(=O)[nH]c1=S	–	–	–	106	–	–
CCCn1cc(C(=O)O)cn1	–	–	–	–	–	–
NCCc1ccccn1	–	–	·	–	–	·
O=C(O)c1cn(Cc2ccccc2)nc1-c1ccccc1	–	–	·	–	–	–
CC(C)(C)c1ccc(CSc2cnn(C(C)(C)C)c(=O)c2Cl)cc1	–	–	–	59	–	–
COc1cc2c(cc1/C=C/[N+](=O)[O-])OCO2	·	·	106	–	·	–
CC1(C)COC(Nc2ccc(Cl)cc2)=N1	–	–	–	–	–	41
CC1CCC/C=C/C2CC(O)CC2C(O)/C=C/C(=O)O1 (stereo not drawn)	–	–	–	–	–	40
CCC(=O)Nc1ccccc1	–	–	–	–	–	–
CCCCOc1ccc(CN2CCN(CC)CC2)cc1	–	–	–	–	–	–
Cc1ccc(C)c(Cn2c(C(=O)O)c(C=O)c3ccccc32)c1	–	–	–	–	–	27.5
CN1C(=O)/C(=C/c2ccc(Cl)s2)C(=O)NC1=S	·	·	94	–	·	–
SMILES	tim23-1 inh	tim10-1 inh	PfHsp90 set2	SKKanGAS inh	TIM10 inh	NALP1 yeast inh
CCCCCCC(=O)N/N=C/c1c(O)n(CCCC)c(=S)[nH]c1=O	–	–	–	84	–	–
CCCCCn1c(=O)c(C(=O)Nc2ccccc2C)c(O)c2ccccc21	–	–	–	–	–	–
CC1=Nc2ccccc2/C1=C/c1c(O)[nH]c(=O)[nH]c1=O	–	–	–	–	–	–
CCC(C)/C=C(C)/C=C/C1=CC2=C(Cl)C(=O)C(C)(OC(C)=O)C(=O)C2=CO1 (stereo not drawn)	–	–	–	–	–	–
CCCCCn1c(=O)c(C(=O)Nc2nc(CC(=O)OCC)cs2)c(O)c2ccccc21	–	–	–	71	–	–
CCCCCCn1c(=O)c(C(=O)Nc2nnc(C)s2)c(O)c2ccccc21	–	–	·	–	–	–
